From the supplement of paper PMC11732987, “Enantioselective OTUD7B fragment discovery through chemoproteomics screening and high-throughput optimisation” (Communications Chemistry, 2025)

What was measured:
Assay in all cases: log2 ratio of Biotin-Ahx-Ub-VS probe labelling (fragment/DMSO); higher = less target engagement (more negative = stronger competition), active = hit call of the paper (q ≤ 0.05, log2 ratio ≤ -1)
Conditions in all cases: compound concentration: 200 uM; treatment time: 3 h
USP9X = USP9X (UniProt Q93008)
In short: (§1)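 Labelled DUBs from HEK293T lysate were NeutrAvidin-enriched, digested with LysC and trypsin, and run by diaPASEF LC-MS/MS. Before that, each 495 µg sample in Tris/CHAPS/IGEPAL buffer with protease inhibitors was treated in triplicate with fragment at 200 µM or vehicle for 3 h, then with Biotin-Ahx-Ub-VS at 0.5 µM final for 1 h. Values are average log2 ratios of fragment over vehicle by unpaired t-test, based on global-median-normalised Spectronaut label-free quantities from proteins with ≥2 unique peptides.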

UniProt O00487 = target: UniProt O00487
Sequence of UniProt O00487 (O00487 whole entry): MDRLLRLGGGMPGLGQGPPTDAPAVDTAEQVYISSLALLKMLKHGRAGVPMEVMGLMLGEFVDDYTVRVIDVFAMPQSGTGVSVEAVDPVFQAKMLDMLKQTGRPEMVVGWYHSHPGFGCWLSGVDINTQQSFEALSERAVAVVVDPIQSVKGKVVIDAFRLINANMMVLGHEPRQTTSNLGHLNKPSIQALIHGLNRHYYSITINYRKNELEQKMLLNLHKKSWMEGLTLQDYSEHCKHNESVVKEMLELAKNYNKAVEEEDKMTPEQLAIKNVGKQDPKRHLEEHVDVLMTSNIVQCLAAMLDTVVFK
In short: as §1

UniProt O00507 = target: UniProt O00507
Sequence of UniProt O00507 (O00507 whole entry): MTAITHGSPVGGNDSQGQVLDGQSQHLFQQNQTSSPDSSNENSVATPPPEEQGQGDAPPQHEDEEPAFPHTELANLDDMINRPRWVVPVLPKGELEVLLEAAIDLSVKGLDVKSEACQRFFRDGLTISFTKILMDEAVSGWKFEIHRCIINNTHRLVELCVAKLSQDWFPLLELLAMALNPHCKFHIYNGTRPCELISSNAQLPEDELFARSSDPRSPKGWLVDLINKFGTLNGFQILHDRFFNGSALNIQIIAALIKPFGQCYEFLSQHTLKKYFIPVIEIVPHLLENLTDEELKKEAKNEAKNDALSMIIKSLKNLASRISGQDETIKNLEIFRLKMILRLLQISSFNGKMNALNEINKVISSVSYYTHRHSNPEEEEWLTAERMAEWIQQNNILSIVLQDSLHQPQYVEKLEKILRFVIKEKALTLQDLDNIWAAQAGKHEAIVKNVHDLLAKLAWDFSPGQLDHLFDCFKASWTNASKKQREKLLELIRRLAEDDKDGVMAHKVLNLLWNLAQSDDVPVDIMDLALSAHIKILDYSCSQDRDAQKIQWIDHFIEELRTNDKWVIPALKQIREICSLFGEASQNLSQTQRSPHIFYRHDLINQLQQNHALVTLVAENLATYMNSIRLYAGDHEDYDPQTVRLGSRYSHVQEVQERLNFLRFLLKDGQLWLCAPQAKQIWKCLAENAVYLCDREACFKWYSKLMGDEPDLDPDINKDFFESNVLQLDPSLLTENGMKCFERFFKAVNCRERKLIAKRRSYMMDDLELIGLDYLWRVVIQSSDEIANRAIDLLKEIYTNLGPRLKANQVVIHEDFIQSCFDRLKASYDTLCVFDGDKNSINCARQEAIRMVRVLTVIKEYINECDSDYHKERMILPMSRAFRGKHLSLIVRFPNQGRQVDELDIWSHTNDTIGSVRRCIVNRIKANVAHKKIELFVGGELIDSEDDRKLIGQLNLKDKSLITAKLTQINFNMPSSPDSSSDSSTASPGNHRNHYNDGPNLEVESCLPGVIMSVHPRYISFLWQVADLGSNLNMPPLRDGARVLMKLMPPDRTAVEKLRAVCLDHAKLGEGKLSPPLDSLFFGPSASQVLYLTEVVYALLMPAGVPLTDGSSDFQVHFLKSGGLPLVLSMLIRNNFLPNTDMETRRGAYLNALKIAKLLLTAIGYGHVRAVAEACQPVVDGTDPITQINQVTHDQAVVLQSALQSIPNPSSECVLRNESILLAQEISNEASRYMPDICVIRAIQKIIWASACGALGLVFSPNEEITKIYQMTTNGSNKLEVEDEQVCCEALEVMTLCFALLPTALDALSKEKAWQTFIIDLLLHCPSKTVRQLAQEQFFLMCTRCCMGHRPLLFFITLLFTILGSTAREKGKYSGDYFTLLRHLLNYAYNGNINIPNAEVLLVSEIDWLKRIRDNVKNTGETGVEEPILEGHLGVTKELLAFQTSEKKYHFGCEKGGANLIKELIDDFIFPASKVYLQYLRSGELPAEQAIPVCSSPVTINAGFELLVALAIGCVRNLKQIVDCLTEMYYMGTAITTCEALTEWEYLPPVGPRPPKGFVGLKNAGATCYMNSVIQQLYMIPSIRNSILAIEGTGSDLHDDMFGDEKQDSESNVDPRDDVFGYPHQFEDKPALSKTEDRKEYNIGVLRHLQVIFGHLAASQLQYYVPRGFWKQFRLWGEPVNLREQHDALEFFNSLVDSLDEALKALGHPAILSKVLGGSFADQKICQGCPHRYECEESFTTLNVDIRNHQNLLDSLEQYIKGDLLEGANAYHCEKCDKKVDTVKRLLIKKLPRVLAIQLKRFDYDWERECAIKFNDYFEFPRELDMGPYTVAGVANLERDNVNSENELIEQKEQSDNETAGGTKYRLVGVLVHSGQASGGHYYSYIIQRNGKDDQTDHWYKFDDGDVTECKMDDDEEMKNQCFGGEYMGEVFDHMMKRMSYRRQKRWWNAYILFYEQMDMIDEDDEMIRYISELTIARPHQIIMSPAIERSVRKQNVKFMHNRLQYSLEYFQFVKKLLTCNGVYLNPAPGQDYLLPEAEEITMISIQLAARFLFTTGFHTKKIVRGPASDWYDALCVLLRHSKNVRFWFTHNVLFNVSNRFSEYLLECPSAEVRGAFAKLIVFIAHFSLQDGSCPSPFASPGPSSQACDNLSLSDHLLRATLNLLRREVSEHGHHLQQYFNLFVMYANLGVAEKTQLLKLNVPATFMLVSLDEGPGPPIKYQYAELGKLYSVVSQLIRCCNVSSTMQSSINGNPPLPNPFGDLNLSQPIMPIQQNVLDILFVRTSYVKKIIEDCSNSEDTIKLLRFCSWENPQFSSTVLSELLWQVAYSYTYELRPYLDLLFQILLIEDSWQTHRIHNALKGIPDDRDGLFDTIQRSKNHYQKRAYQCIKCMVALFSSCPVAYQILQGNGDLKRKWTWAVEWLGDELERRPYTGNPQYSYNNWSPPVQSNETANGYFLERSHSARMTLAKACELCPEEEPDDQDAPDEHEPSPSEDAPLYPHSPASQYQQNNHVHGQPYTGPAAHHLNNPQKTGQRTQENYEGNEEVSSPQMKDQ
In short: as §1

UniProt P51784 = target: UniProt P51784
Sequence of UniProt P51784 (P51784 whole entry): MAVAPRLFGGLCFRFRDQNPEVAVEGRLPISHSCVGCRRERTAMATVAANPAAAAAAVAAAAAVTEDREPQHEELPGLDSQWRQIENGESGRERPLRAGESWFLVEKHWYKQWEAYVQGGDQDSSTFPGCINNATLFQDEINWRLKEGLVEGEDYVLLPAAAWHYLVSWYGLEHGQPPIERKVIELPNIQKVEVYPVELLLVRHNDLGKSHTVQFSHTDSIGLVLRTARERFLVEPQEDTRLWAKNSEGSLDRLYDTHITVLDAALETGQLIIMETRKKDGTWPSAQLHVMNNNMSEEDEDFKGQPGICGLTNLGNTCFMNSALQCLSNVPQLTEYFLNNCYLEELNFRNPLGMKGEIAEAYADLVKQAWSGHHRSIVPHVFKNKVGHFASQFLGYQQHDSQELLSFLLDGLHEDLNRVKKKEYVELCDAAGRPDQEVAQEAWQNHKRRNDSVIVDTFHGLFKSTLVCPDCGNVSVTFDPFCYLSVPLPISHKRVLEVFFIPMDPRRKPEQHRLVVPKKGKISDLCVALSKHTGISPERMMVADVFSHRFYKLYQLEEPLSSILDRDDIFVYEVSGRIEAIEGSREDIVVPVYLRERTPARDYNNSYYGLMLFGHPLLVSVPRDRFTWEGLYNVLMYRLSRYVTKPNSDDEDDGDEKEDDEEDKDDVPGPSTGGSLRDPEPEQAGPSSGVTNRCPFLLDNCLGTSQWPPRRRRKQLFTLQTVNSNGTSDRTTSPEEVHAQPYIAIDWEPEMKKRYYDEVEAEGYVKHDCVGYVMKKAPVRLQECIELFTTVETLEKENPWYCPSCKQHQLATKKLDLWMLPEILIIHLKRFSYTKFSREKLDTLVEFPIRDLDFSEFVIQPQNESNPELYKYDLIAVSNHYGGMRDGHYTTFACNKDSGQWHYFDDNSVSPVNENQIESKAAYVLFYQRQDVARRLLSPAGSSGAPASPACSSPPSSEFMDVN
In short: as §1

UniProt Q5T2D3 = target: T1, UniProt Q5T2D3
T1 sequence (whole entry): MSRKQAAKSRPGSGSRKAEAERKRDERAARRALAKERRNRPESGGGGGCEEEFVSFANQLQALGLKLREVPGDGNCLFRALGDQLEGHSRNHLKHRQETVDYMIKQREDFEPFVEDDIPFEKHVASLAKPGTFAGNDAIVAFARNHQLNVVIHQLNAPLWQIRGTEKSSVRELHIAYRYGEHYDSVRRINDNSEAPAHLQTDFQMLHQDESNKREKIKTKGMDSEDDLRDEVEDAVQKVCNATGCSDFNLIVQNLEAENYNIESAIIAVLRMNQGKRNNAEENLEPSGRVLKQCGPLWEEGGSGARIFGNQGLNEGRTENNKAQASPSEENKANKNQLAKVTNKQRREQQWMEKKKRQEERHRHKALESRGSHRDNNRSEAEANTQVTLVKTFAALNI
In short: as §1

UniProt Q8TE49 = target: T2, UniProt Q8TE49
T2 sequence (whole entry): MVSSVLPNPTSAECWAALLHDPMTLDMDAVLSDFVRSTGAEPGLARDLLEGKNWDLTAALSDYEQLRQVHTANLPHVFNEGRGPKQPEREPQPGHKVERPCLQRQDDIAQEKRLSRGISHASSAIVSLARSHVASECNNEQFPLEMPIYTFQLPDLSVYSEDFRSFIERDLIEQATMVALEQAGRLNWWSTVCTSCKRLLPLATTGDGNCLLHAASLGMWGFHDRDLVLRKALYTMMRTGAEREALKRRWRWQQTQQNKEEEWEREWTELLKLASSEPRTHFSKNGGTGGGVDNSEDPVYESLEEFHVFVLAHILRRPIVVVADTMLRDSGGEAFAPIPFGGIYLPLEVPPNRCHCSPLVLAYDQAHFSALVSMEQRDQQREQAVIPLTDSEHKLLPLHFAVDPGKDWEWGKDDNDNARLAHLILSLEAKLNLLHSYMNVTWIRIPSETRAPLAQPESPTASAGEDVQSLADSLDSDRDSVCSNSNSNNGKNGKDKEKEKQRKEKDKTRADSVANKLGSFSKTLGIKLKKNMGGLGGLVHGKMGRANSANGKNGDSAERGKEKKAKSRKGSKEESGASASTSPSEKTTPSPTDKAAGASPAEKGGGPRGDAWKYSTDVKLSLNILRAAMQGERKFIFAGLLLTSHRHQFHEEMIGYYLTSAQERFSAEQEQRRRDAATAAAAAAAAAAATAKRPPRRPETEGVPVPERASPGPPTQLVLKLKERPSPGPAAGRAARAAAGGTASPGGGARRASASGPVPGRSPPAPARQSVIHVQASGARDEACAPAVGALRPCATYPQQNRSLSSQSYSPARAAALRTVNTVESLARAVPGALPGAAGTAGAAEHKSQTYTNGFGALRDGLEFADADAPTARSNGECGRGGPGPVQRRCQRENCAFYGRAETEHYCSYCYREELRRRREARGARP
In short: as §1

UniProt Q9P2H5 = target: T3, UniProt Q9P2H5
T3 sequence (whole entry): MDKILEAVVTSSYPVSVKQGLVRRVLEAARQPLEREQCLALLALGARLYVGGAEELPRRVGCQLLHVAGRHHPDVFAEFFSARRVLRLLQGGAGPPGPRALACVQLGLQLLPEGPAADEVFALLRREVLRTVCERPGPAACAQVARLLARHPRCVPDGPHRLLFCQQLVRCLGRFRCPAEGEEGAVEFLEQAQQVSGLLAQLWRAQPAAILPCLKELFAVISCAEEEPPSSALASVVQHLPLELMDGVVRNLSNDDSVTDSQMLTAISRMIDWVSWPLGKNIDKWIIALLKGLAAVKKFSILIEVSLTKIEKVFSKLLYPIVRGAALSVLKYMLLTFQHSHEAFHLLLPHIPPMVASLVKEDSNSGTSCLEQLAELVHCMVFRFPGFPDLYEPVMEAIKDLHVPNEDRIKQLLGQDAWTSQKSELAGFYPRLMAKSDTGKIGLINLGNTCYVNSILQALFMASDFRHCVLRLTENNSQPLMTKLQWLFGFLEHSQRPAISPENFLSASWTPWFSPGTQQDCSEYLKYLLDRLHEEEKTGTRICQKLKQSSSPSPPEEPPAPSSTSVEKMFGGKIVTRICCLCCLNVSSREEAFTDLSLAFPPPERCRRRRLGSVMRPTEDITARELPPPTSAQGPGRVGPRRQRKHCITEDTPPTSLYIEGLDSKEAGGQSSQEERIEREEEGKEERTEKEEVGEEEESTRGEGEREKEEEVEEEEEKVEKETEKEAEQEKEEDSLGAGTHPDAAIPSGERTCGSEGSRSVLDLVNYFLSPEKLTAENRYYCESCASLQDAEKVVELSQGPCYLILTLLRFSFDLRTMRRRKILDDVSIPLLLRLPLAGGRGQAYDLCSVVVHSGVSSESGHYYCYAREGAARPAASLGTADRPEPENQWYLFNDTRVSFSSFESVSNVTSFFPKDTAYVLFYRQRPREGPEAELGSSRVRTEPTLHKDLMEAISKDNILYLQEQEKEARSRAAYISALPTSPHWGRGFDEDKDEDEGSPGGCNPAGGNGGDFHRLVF
In short: as §1

UniProt Q9UGI0 = target: T4, UniProt Q9UGI0
T4 sequence (whole entry): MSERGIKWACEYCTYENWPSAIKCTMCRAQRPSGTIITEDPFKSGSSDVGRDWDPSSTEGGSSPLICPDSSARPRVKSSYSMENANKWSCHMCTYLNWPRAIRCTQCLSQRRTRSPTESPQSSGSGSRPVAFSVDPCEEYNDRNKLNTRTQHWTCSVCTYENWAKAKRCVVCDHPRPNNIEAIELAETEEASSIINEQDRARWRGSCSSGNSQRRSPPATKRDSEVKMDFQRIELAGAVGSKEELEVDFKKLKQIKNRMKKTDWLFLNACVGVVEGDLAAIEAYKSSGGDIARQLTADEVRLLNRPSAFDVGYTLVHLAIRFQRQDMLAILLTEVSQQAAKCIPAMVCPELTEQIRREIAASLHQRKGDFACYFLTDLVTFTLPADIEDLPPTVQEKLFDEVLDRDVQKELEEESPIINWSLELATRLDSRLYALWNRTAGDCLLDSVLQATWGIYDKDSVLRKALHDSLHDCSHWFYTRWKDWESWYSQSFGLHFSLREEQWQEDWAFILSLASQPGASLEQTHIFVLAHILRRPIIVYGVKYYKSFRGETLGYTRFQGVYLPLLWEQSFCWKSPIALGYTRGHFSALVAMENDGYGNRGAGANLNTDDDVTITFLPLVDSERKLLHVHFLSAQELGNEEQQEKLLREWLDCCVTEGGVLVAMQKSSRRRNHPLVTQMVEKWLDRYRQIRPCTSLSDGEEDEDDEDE
In short: as §1

YOD1 = target: T5, YOD1 (UniProt Q5VVQ6)
T5 sequence (whole entry): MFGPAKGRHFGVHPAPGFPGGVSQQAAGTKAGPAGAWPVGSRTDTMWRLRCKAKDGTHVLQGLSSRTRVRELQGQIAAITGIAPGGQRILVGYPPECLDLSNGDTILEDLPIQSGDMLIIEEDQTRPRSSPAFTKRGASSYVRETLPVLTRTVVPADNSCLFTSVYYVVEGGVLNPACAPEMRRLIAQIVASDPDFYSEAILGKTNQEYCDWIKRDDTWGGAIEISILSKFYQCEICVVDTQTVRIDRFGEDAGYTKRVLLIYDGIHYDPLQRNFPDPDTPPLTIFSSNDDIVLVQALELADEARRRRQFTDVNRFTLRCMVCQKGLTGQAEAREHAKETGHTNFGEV
In short: as §1

Measured: log2 ratio of Biotin-Ahx-Ub-VS probe labelling

Cl.O=C(CCl)N[C@H]1C[C@@H](n2cccn2)C1
inactive: USP9X -0.0582 | UniProt O00487 0.0109 | UniProt O00507 -0.599 | UniProt P51784 0.0814 | UniProt Q5T2D3 0.0298 | UniProt Q8TE49 -0.369 | UniProt Q9P2H5 0.122 | UniProt Q9UGI0 -0.284 | YOD1 -0.324
